Yp Topo-I inh: inhibitors of Yersinia pestis topoisomerase I; AID 504884; activity, % at 10 µM; hit rate 0.064% among 360,000; Y. pestis Topo-I cleavage product accumulation, plate reader; in the data active = activity above about 50%, passing the limit was not always enough
FadD28 FP inh: M. tuberculosis FadD28 bisubstrate binding inhibition. inhibition, % at 12.5 µM. AID 588549. FadD28 bisubstrate probe binding, fluorescence polarization. hit rate 0.22% among 360,000; in the data active = inhibition above about 8.5%, passing the limit was not always enough
PrP 5UTR inh: inhibition of PrP 5' UTR reporter expression; inhibition, % (concentration not given with the values); cell-based PrP 5' UTR mRNA reporter, plate reader; hit rate 0.35% among 340,000; in the data active = inhibition above about 52%
PfHsp40 yeast: restores yeast growth despite PfHsp40 toxicity; S. cerevisiae expressing PfHsp40, growth rescue, ATP luminescence; growth rescue, % at 12.5 µM; hit rate 0.68% among 340,000; AID 504582; in the data active = growth rescue above about 28%, passing the limit was not always enough;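 note: yeast W303a lacking pdr1 and pdr3 grown in galactose medium; growth measured after three days at 30 °C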
BioA inh-1: inhibitors of Mycobacterium tuberculosis BioA enzyme | inhibition, % at 9.99 µM | AID 602481 | purified M. tuberculosis BioA enzyme, plate reader | hit rate 0.096% among 360,000; in the data active = inhibition above about 40%
BioA inh-2: inhibitors of Mycobacterium tuberculosis BioA enzyme | shares compounds with BioA inh-1 | purified BioA enzyme, plate reader, dose response | max activity, % | 310 tested, under 10 active | AID 651679;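 note: top concentration of the dilution series was 10 µM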
Target sequence (P9WQ81 whole entry, looked up): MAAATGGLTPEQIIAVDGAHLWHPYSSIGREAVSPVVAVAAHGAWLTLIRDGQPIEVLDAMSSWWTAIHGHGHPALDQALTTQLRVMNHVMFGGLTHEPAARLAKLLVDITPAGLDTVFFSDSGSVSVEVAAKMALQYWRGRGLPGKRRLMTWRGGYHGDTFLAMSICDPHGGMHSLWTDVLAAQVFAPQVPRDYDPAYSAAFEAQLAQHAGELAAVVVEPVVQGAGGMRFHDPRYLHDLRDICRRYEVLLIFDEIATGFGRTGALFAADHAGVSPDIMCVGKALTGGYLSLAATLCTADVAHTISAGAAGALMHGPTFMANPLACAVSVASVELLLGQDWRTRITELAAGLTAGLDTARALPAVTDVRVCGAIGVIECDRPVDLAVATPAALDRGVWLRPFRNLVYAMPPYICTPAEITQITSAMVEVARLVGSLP
HepG2 tox 2: cytotoxicity in HepG2 cells; max activity, %; plate reader; 310 tested, under 10 active; shares compounds with BioA inh-1
NIH3T3 tox 5: kills NIH3T3 cells. activity change, negative = cytotoxicity, % at 26 µM. 310 tested, under 10 active. AID 651900. shares compounds with BioA inh-1. NIH3T3 cytotoxicity, plate reader
Numbers stand for hits; n = inactive; x = no result given. A selection: hits, their analogues and other compounds. The true share with any hit is near 1.1%. Unless noted, the rule behind the calls is not given here.

SMILES | Yp Topo-I inh | FadD28 FP inh | PrP 5UTR inh | PfHsp40 yeast | BioA inh-1 | BioA inh-2 | HepG2 tox 2 | NIH3T3 tox 5
C[C@@H]1CCCCO[C@H](CN(C)C(=O)Nc2ccc3c(c2)OCO3)[C@@H](C)CN([C@H](C)CO)C(=O)c2cc(NS(=O)(=O)c3cn(C)cn3)ccc2O1 | x | x | x | x | n | x | x | x
C[C@@H]1CN([C@@H](C)CO)C(=O)c2cccc(NC(=O)c3ccc(-c4nccs4)cc3)c2O[C@@H]1CN(C)Cc1ccc(C(F)(F)F)cc1 | x | x | x | x | n | x | x | x
Nn1c(SC/C=C/c2ccccc2)nnc1-c1cccnc1 | n | n | n | n | 109 | n | n | n
Cc1cnc(C(=O)NC2CC(C)(C)Cc3c2cnn3-c2cccc(F)c2)cn1 (configuration not stated) | n | n | n | n | 63 | n | n | n
O=C(C1CCOCC1)N1CC[C@@H]2[C@H](CO)Nc3ccc(Br)cc3[C@@H]21 | x | x | x | x | 72 | n | n | n
O=C(Nc1cccnc1)c1ccc(Oc2ccccc2)cc1 | n | n | n | n | 68.9 | n | n | n
Nn1c(SCc2nc3ccccc3[nH]2)nnc1-c1cccnc1 | n | n | n | n | 59 | n | n | n
O=C(C[C@@H]1CC[C@@H]2[C@H](COC[C@@H](O)CN2Cc2nccs2)O1)NCc1ccc(-c2ccccc2)cc1 | x | x | x | x | n | x | x | x
O=C(Nc1ncc2c(n1)CC(c1ccco1)CC2=O)c1ccccc1 (configuration not stated) | n | n | n | n | 60 | n | n | n
O=S(=O)(c1ccc(F)cc1)N1C[C@@H]2[C@H](c3ccccc31)[C@H](CO)N2Cc1ccc2c(c1)OCO2 | x | x | x | x | n | x | x | x
COc1ccc(-c2nnc(SCC(=O)NCc3cccs3)n2C)cc1 | n | n | n | n | n | x | x | x
CC1=C(C#N)C(c2cccnc2)C2=C(CC(c3ccc(Cl)cc3)CC2=O)N1 (configuration not stated) | n | n | n | n | 63 | n | n | n
O=C(Cc1cccnc1)N1[C@@H](CO)[C@H](c2ccccc2)[C@@H]1CNCC1CCC1 | x | x | x | x | n | x | x | x
O=C(C1CCCCC1)N1CC[C@H]2[C@H](CO)Nc3ccc(Br)cc3[C@H]21 | x | x | x | x | n | x | x | x
CO[C@H]1CN(C)C(=O)c2ccc(NC(C)=O)cc2OC[C@@H](C)N(C(=O)c2ccc(F)cc2)C[C@H]1C | x | x | x | x | 49.6 | n | n | n
CC1CN(C(=O)Nc2ccc3snnc3c2)c2ccccc21 (configuration not stated) | n | n | n | n | 63 | n | n | n
COc1cccc(CN2[C@@H]3CN(C(=O)C4CC4)c4ccccc4[C@@H]3[C@@H]2CO)c1 | x | x | x | x | n | x | x | x
CCOC(=O)c1cnc2c(-c3ccccc3)c(-c3ccccc3)nn2c1C | n | n | n | n | n | x | x | x
CC(C)(C)c1cc(C(=O)Nc2cccnc2)cc(C(=O)Nc2cccnc2)c1 | n | n | n | n | 44.6 | n | n | n
C[C@@H]1CCCCO[C@H](CN(C)Cc2ccc(C(=O)O)cc2)[C@@H](C)CN([C@H](C)CO)C(=O)c2cc(NS(=O)(=O)c3cn(C)cn3)ccc2O1 | x | x | x | x | n | x | x | x
COc1cc(S(=O)(=O)NC2CCCCC2)ccc1F | n | n | n | n | n | x | x | x
Nn1c(SCCOc2ccccc2)nnc1-c1cccnc1 | n | n | n | n | 74 | n | n | n
CC(=O)Nc1ccc2nc(-c3cccnc3)[nH]c2c1 | n | n | n | n | 55.9 | n | n | n
CC(=O)c1ccc2c(c1)C1C=CCC1C(c1ccncc1)N2 (configuration not stated) | n | n | n | n | n | x | x | x
COc1ccc(-c2cc3cc(OC)c(OC)cc3cn2)cc1OC | n | n | n | n | x | x | x | x
SMILES | Yp Topo-I inh | FadD28 FP inh | PrP 5UTR inh | PfHsp40 yeast | BioA inh-1 | BioA inh-2 | HepG2 tox 2 | NIH3T3 tox 5
C[C@@H]1CCCCO[C@H](CN(C)S(=O)(=O)c2ccc(Cl)cc2)[C@@H](C)CN([C@H](C)CO)C(=O)c2cc(NS(=O)(=O)c3ccc(F)cc3)ccc2O1 | x | x | x | x | n | x | x | x
COc1ccc(NC(=O)c2ccc(Cl)nc2)cc1S(=O)(=O)N1CCOCC1 | n | n | n | n | 59 | n | n | n
COc1cc2cnc(-c3cccnc3)cc2cc1OC | n | n | n | n | 46 | n | n | n
COCC(=O)Nc1ccc2c(c1)[C@H]1C[C@H](CC(=O)NCc3cccc(F)c3)O[C@H](CO)[C@H]1O2 | x | x | x | x | n | x | x | x
C[C@@H]1CN([C@@H](C)CO)S(=O)(=O)c2ccc(C#CC3CC3)cc2O[C@@H]1CN(C)C(=O)C1CCCCC1 | x | x | x | x | n | x | x | x
O=C(C1CCOCC1)N1CC[C@@H]2[C@H]1c1cc(Br)ccc1N[C@@H]2CO | x | x | x | x | 74 | n | n | n
O=C(C[C@@H]1CC[C@H]2[C@@H](COC[C@H](O)CN2S(=O)(=O)c2ccc(Cl)cc2)O1)N[C@H]1CCN(Cc2ccccc2)C1 | x | x | x | x | n | x | x | x
CC(C)(C)[S@](=O)N1Cc2cc(C(=O)NCc3ccccc3F)nc(-c3cccc(-c4cccnc4)c3)c2[C@@H]1CCO | x | x | x | x | 42 | n | n | n
O=C(Nc1cccnc1)c1cc2nc(C3CC3)cc(C(F)(F)F)n2n1 | n | n | n | n | 90 | n | n | n
C/C(=N/O)c1ccccn1 | n | n | n | n | n | x | x | x
O=C(C[C@H]1CC[C@H]2[C@@H](COC[C@@H](O)CN2Cc2ccccc2F)O1)NC1CCC1 | x | x | x | x | n | x | x | x
CN(N=Cc1cccc2cccnc12)c1ccc([N+](=O)[O-])cc1[N+](=O)[O-] | n | n | n | n | x | x | x | x
Nc1n[nH]c(N)c1N=Nc1ccccc1F | n | n | n | n | n | x | x | x
Cc1ccc(-n2ncc3c2CC(C)(C)CC3NC(=O)CCc2cccnc2)cc1 (configuration not stated) | n | n | n | n | 45 | n | n | n
COc1cc(OC)c(C(=O)Nc2cccnc2)cc1OC | n | n | n | n | 84.9 | n | n | n
CCCNC(=O)C[C@H]1CC[C@H]2[C@@H](COC[C@H](O)CN2Cc2ccc(Cl)c(Cl)c2)O1 | x | x | x | x | n | x | x | x
CCOC(=O)c1ccc(N2C(=O)c3n[nH]c(C)c3C2c2ccc(OC)c(OC)c2)cc1 (configuration not stated) | n | n | n | n | 101 | n | n | n
C[C@@H](O)C#Cc1ccc2c(c1)O[C@@H](CN(C)CC1CCOCC1)[C@@H](C)CN([C@@H](C)CO)S2(=O)=O | x | x | x | x | n | x | x | x
Cc1[nH][nH]c(=O)c1N=Nc1ccccc1Cl | n | n | n | n | x | x | x | x
Cc1noc(C)c1S(=O)(=O)Nc1ccc2c(c1)C(=O)N([C@H](C)CO)C[C@H](C)[C@@H](CN(C)Cc1ccncc1)OCCCC[C@H](C)O2 | x | x | x | x | n | x | x | x
COc1ccc(C(C)NC(=O)Nc2ccc(C(C)=O)cc2)cc1OC (configuration not stated) | n | n | n | n | 43 | n | n | n

From PubChem BioAssay
